Measurements: PubChem BioAssay AID2061166 (Soto Lab, Mitchell Center for Alzheimers Disease and …, 2025)
Values without a mark were called inactive.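 Rule for the calls: active = mean tau seeding fluorescence area under 1% of vehicle, meaning inhibition above a set limit; inactive = the rest.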

Target: Microtubule-associated protein tau (Homo sapiens) (UniProt P10636)
Assay: inhibitors of seeded tau aggregation, primary screen, biochemical, seed amplification, ThT fluorescence (AID 2061166)
Conditions: Recombinant tau seeded by AD brain, ThT fluorescence AUC; at 100 µM; stronger effect = higher value

Microtubule-associated protein tau (Homo sapiens), sequence (P10636 whole entry, looked up): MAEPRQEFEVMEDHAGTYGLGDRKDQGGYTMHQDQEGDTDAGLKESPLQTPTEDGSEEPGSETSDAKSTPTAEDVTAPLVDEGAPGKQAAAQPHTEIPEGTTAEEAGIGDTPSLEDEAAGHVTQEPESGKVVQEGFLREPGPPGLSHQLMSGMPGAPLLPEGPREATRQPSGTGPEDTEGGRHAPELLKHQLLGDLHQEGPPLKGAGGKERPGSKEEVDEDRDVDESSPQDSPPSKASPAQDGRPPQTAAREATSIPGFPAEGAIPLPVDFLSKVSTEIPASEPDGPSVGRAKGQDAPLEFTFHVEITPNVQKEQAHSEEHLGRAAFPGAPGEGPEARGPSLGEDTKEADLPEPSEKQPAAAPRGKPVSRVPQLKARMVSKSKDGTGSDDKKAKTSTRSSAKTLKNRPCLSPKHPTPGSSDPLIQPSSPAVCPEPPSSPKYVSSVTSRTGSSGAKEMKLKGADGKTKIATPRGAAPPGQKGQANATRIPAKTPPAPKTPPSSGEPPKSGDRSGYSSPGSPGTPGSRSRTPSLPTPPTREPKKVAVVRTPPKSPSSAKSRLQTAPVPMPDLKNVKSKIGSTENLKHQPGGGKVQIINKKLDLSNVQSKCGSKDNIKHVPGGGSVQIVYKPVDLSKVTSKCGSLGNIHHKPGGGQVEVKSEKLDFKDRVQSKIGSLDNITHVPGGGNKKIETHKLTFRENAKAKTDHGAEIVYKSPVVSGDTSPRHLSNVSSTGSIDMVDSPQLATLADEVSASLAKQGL

SMILES | inhibition [%]
O=S(=O)(O)c1cc(S(=O)(=O)O)c2c(N=Nc3ccccc3)c(O)ccc2c1 | 39
CN(C)CCCN1c2ccccc2Sc2ccccc21 | 13.2
CN(C)CCCN1c2ccccc2Sc2ccc(Cl)cc21 | 25.9
COc1cc(C(=O)NCc2ccc(OCCN(C)C)cc2)cc(OC)c1OC | 10.7
CNCCC(Oc1cccc2ccccc12)c1cccs1 (stereo not given) | 48.5
